From PubChem BioAssay (NCATS)
Inconclusive results are not listed. Calls of active or inactive are those of the source. Unless noted, calls come from the whole dose curve.

Legend:
[1] = qHTS for Inhibitors of the Functional Ribonucleoprotein Complex (vRNP) of Lassa (LASV) Arenavirus: LASV Primary Screen - GLuc reporter signal (AID 1347082; calls by dose curve; tested in HEK293 reporter line; note: nearly all actives have a fitted effect of over 60% in size); settings: LASV minigenome vRNP, Gaussia luciferase reporter; series mostly up to 57.5 µM
[2] = qHTS for Inhibitors of the Functional Ribonucleoprotein Complex (vRNP) of Lassa (LASV) Arenavirus: Viability assay - alamar blue signal for LASV Primary Screen (AID 1347083; calls by dose curve; tested in HEK293 reporter line; note: nearly all actives have a fitted effect of over 80% in size); settings: cell viability, alamar blue fluorescence (LASV minigenome counter-screen); series mostly up to 57.5 µM
[3] = qHTS for Inhibitors of the Functional Ribonucleoprotein Complex (vRNP) of Lymphocytic Choriomeningitis Arenaviruses (LCMV): Viability assay - alamar blue signal for LCMV Primary Screen (AID 1347085; calls by dose curve; tested in HEK293 reporter line; note: nearly all actives have a fitted effect of over 80% in size); settings: alamar blue viability counter-screen, LCMV vRNP screen cells; series mostly up to 57.5 µM
[4] = target: Nucleoprotein (Lymphocytic choriomeningitis virus (strain Armstrong)) (UniProt P09992); assay: qHTS for Inhibitors of the Functional Ribonucleoprotein Complex (vRNP) of Lymphocytic Choriomeningitis Arenaviruses (LCMV): LCMV Primary Screen - GLuc reporter signal (AID 1347086); settings: LCMV minigenome vRNP cell assay, Gaussia luciferase reporter; series mostly up to 57.5 µM; note: nearly all actives have a fitted effect of over 70% in size
Nucleoprotein (Lymphocytic choriomeningitis virus (strain Armstrong)), sequence (P09992 whole entry, looked up): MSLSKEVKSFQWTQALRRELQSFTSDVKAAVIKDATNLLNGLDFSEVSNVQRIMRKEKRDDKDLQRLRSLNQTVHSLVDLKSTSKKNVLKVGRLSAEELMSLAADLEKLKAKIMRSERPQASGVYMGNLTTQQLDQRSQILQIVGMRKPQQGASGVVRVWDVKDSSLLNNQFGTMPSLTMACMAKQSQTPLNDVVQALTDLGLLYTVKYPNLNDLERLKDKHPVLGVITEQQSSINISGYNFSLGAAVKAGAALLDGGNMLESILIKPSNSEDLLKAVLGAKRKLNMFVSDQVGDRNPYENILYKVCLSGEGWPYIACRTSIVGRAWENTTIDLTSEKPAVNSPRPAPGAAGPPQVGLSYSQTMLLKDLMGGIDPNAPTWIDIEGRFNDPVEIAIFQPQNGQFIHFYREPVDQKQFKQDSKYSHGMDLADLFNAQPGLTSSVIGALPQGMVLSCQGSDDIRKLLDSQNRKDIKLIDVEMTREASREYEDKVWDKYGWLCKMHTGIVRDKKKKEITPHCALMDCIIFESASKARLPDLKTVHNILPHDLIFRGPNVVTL

Measured: Potency
Potency is the fitted concentration of half-maximal effect.

COc1cccc(OC)c1-c1cc(C(=O)NC2(C(=O)O)C3CC4CC(C3)CC2C4)nn1-c1ccnc2cc(Cl)ccc12 (centres undefined)
inactive: all assays above

CC1=NN(c2ccccc2)C(=O)C1
inactive: all assays above

Cc1ccccc1N=Nc1ccc(N=Nc2c(O)ccc3ccccc23)c(C)c1
inactive: all assays above

CCCCCCCc1ccc(CCc2cccc(O)c2C(=O)O)cc1
inactive: all assays above

C/C(=C1\CCOC(=O)S1)N(C=O)Cc1cnc(C)nc1N
inactive: all assays above

CN1Cc2cc(C(=O)N3CCC(C4CCNCC4)CC3)ccc2N[C@@H](CC(=O)O)C1=O
inactive: all assays above

CCN1CCc2nc(N)oc2CC1
inactive: all assays above

Cn1cc(-c2ccc3nnc(C(F)(F)c4ccc5ncccc5c4)n3n2)cn1
inactive: all assays above

COc1cc2nc(-c3ccc(N4CCN(C)CC4)cc3)nc(NCCN3CCOCC3)c2cc1OC
active: [1] 685 nM | [2] 769 nM | [3] 968 nM | [4] 432 nM

OC[C@H](Cc1ccccc1)Nc1nc(Oc2ccc3c(c2)CCC3)nc2c1ncn2Cc1ccc(-c2ccccc2)cc1
inactive: all assays above

CCN(CC)CCNC(=O)c1ccc(NC(C)=O)cc1
inactive: all assays above

O=c1[nH]c(-c2ccc(C(F)(F)F)cc2)nc2c1CSCC2
inactive: all assays above

CC(C)OC(=O)c1cc(C(=O)OC(C)C)cc([N+](=O)[O-])c1
inactive: all assays above

CC[C@@H]1C(=O)N(C)c2cnc(Nc3ccc(C(=O)NC4CCN(C)CC4)cc3OC)nc2N1C1CCCC1
active: [1] 76.9 nM | [2] 48.5 nM | [3] 153 nM | [4] 30.6 nM

CC(C)(Sc1ccc(CCN(CCCCC2CCCCC2)C(=O)NC2CCCCC2)cc1)C(=O)O
inactive: all assays above

CC(C)(C)C(O)C(Oc1ccc(Cl)cc1)n1cncn1 (centres undefined)
inactive: all assays above

OCCC#Cc1nc(-c2ccc(F)cc2)c(-c2ccncc2)n1CCCc1ccccc1
inactive: all assays above

CC1(C)OC2=C(C(=O)c3ccccc3C2=O)[C@H](NCc2ccccc2)[C@H]1O
active: [1] 2730 nM | [2] 3060 nM | [3] 2170 nM | [4] 863 nM

Cc1cccc(C)c1NC(=O)c1ccc(N)cc1
inactive: all assays above

[O-][n+]1cccc(CO)c1
inactive: all assays above

CN(C)C1CCN(C(=O)c2ccc(NC(=O)Nc3nc(N4CCOCC4)nc(N4CCOCC4)n3)cc2)CC1
active: [1] 243 nM | [2] 68.5 nM | [3] 61.1 nM | [4] 96.8 nM

COc1cccc2c1CCCC2CCCN1CCN(C2CCCCC2)CC1 (centres undefined)
inactive: all assays above

Oc1cccc(-c2nc(N3CCOCC3)c3oc4ncccc4c3n2)c1
active: [1] 993 nM | [2] 885 nM | [3] 1400 nM | [4] 1400 nM

CCCCC(CC)COC(=O)/C=C/c1ccc(OC)cc1 (centres undefined)
inactive: all assays above

CCOC(=O)c1c(C)n(C)c2ccc(O)cc12
inactive: all assays above

CC(C)=CCCC(C)=CCCC(C)=CCSc1ccccc1C(=O)O
active: [1] 5440 nM | [2] 2430 nM | [3] 9680 nM | [4] 4320 nM

C=CC(=O)Nc1cccc(Oc2nc(Nc3ccc(N4CCN(C)CC4)cc3OC)ncc2Cl)c1
inactive: [1] | [4]
active: [2] 38.5 nM | [3] 48.5 nM

O=C(Nc1ccc(OC(F)(F)F)cc1)c1sccc1NCc1ccnc2ccccc12
inactive: all assays above

CC(=O)Oc1ccccc1C(=O)O
inactive: all assays above

Cc1c(C)c2c(c(C)c1OC(=O)c1cccnc1)CC[C@@](C)(CCC[C@H](C)CCC[C@H](C)CCCC(C)C)O2
inactive: all assays above

O=c1cc(CN2CCOCC2)occ1OCCCCCSc1ccnc2cc(C(F)(F)F)ccc12
active: [1] 21700 nM | [2] 1930 nM | [3] 273 nM | [4] 1220 nM

CC(=O)NCCC(=O)N[C@@H](CCC(N)=O)C(=O)N[C@@H](CO)C(=O)N[C@@H](CCC(N)=O)C(=O)N[C@@H](CCC(N)=O)C(=O)N[C@H](C(=O)N[C@@H](Cc1ccccc1)C(=O)N[C@]1(C)CCCCCCC=CCCC[C@@](C)(C(=O)N[C@@H](CCC(N)=O)C(=O)N[C@@H](CC(N)=O)C(N)=O)NC(=O)[C@H](CC(C)C)NC(=O)[C@H](CC(C)C)NC(=O)[C@@H](CCCNC(=N)N)NC(=O)[C@H](Cc2c[nH]c3ccccc23)NC(=O)[C@H](CC(C)C)NC(=O)[C@H](CC(N)=O)NC1=O)[C@H](C)O
inactive: all assays above

CCCCCC[C@H]1C(=O)O[C@H](C)[C@H](NC(=O)c2cccc(NC=O)c2O)C(=O)O[C@@H](C)[C@@H]1OC(=O)CC(C)C
active: [1] 1090 nM | [2] 4320 nM | [3] 4850 nM | [4] 1220 nM

Nc1nc2c(ncn2CCC(CO)CO)c(=O)[nH]1
inactive: all assays above

CC(=O)Nc1ccc([C@H](C)C(=O)Nc2ncc(C(C)C)s2)cc1
active: [1] 3060 nM | [2] 1220 nM | [3] 611 nM | [4] 1090 nM

OCCn1cc(-c2cnc3nnn(Cc4ccc5ncccc5c4)c3n2)cn1
inactive: all assays above

O=C(O)CCc1ccc(NCc2cccc(Oc3ccccc3)c2)cc1
inactive: all assays above

CCOC(=O)C(C)Oc1cccc2c(=O)n(CC(=O)Nc3ccc4c(c3)OCCO4)ccc12 (centres undefined)
inactive: all assays above

CC(=O)Nc1ccc(O)cc1
inactive: all assays above

CC(C)(C)c1nnc(NS(=O)(=O)c2ccccc2)s1
inactive: all assays above

CC(=O)OCC(=O)[C@@]1(O)[C@H](C)C[C@H]2[C@@H]3C=C(C)C4=Cc5c(cnn5-c5ccccc5)C[C@]4(C)[C@@H]3[C@@H](O)C[C@@]21C
inactive: all assays above

CN1[C@@H]2CC[C@H]1CC(OC(=O)C(O)c1ccccc1)C2 (some centres undefined)
inactive: all assays above

COc1ccc(C=Cc2cc(OC)c(OC)c(OC)c2)cc1O
inactive: all assays above

NC(=O)C1CCCc2c1[nH]c1ccc(Cl)cc21 (centres undefined)
inactive: all assays above

Cc1cccc(-c2nn(C(=S)Nc3ccccc3)cc2-c2ccnc3ccccc23)n1
inactive: all assays above

CCOc1cc2ncc(C#N)c(Nc3ccc(F)c(Cl)c3)c2cc1NC(=O)C=CCN(C)C
active: [1] 10900 nM | [2] 1930 nM | [3] 19300 nM | [4] 24300 nM

O=C(Nc1cccc(Cl)c1)Nc1ncc(CCNc2ncnc3ccsc23)s1
inactive: all assays above

NCCS
inactive: all assays above

CCc1c(C)[nH]c2c1C(=O)C(CN1CCOCC1)CC2 (centres undefined)
inactive: all assays above

CC(C)(C)C(O)/C=C/c1ccc2c(c1)OCO2 (centres undefined)
inactive: all assays above

CN(C)c1ccc(C2Nc3ccc4ccccc4c3C3=C2C(=O)CC(C)(C)C3)cc1Br (centres undefined)
inactive: all assays above

O=C1CCCC2=C1C(c1[nH]ncc1Cl)N=C(Nc1nc3ccccc3o1)N2 (centres undefined)
inactive: all assays above

CCCCCCCCOc1ccc(C(=O)c2ccccc2)c(O)c1
inactive: all assays above

COc1c(C)cnc(Cn2cnc3c(Cl)nc(N)nc32)c1C
active: [1] 1370 nM | [2] 611 nM | [3] 685 nM | [4] 344 nM

CC1=C(/C=C/C(C)=C/C=C/C(C)=C/C(=O)O)C(C)(C)CCC1
inactive: all assays above

N#Cc1c(O)c2c(-c3ccc(-c4ccccc4O)cc3)csc2[nH]c1=O
inactive: all assays above
